# Hits are enriched below; roughly 12% of the tested compounds scored in any of these assays.
# JMJD2A Tudor inh – blocks the human JMJD2A Tudor domain | O75164 | AlphaScreen JMJD2A-Tudor / H3K4me3 peptide binding | Potency, µM (series often up to 114 µM), inactives show at the highest dose activity change, negative = inhibition, actives largely listed as inhibitors | 390,000 compounds, 4.4% hits; also: potency is read from the fitted curve at half-maximal effect; % is scaled to controls: 0 for no effect and ±100 for the full control effect; nearly all actives have a fitted effect of over 50% in size
# G9a block – G9a (human) methyltransferase inhibition; Q96KQ7; G9a H3K9 monomethylation, AlphaScreen, 2 h; Potency, µM (top dose mostly 102 µM), for inactives: at the top dose activity, negative = inhibition, hits mostly inhibitors; 350,000 compounds, 8.8% hits; AID 504332; also: potency is read from the fitted curve at half-maximal effect; % is scaled to controls: 0 for no effect and ±100 for the full control effect; nearly all actives have a fitted effect of over 75% in size
# Target sequence (Q96KQ7 913-1193 limits assumed): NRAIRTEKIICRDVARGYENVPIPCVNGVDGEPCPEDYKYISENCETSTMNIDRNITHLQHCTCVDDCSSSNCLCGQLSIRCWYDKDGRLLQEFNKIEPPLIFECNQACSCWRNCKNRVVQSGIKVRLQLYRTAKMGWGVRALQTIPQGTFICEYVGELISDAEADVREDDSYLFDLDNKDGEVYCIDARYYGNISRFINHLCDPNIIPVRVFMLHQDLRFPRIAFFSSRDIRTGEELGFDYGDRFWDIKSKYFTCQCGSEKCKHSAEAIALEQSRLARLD
#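 G9a (20 nM) preincubated 15 min RT with compounds, then 500 nM biotinylated H3K9 peptide and 20 uM SAM added; 2 h RT reaction. Monomethyl-H3K9 product detected by AlphaScreen with anti-H3K9me1 antibody, streptavidin donor and anti-rabbit IgG acceptor beads.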
# HP1b binding inh – blocks HP1-beta chromodomain binding to methylated histone tails | P83916 | 390,000 compounds, 0.56% hits | AlphaScreen HP1-beta / biotin-H3K9me3 peptide binding | Potency, µM (highest dose often 114 µM), for inactives: at the highest dose activity change, negative = inhibition, usual class: inhibitors; also: potency is read from the fitted curve at half-maximal effect; nearly all actives have a fitted effect of over 70% in size
#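 AlphaScreen: HP1-beta (50 nM) preformed 30 min with biotin-H3(1-18)K9me3 peptide (50 nM) in PBS pH 7.4, 0.01% Tween-20. Compound added for 30 min at RT, then streptavidin donor/nickel chelate acceptor beads (10 ug/mL) for 30 min.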
# PLK1 PBD block – inhibitors of human PLK1 polo-box domain binding | Plk1 PBD binding of FITC phosphopeptide, fluorescence polarization | 360,000 compounds, 2.8% hits | AID 720504 | P53350 | Potency, µM, inactives show max response, negative = inhibition, actives largely listed as inhibitors; also: potency is read from the fitted curve at half-maximal effect; series mostly up to about 57 µM; % is scaled to controls: 0 for no effect and ±100 for the full control effect; nearly all actives have a fitted effect of over 65% in size
# PI5P4Ka inh – PI5P4K alpha (human) kinase inhibition. P48426. PI5P4Kalpha enzyme, ADP-Glo luminescence, 60 min; active compounds read low. max response, %. 330,000 compounds, 1.2% hits; active = max response of -50% or lower; inconclusive = between -30% and -50%; inactive = -30% or higher; also: value at the top dose of about 77 µM; % is scaled to controls: 0 for no effect and ±100 for the full control effect
# Target sequence (P48426 whole entry, looked up): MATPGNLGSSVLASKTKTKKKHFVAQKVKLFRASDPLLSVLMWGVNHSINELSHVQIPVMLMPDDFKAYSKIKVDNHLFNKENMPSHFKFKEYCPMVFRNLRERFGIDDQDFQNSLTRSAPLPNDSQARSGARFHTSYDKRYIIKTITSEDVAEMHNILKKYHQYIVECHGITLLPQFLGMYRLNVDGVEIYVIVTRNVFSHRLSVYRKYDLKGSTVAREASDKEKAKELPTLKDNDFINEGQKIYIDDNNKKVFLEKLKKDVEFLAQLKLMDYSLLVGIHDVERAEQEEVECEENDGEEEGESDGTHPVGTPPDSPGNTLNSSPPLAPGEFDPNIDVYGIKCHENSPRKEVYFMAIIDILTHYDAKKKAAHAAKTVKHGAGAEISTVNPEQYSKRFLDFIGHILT
#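 Quantitative HTS of the MLSMR library against PI5P4Kalpha with substrate. ATP added last at 5 microM final; room temperature, 60 minutes. Remaining ATP depleted, ADP converted and read as luminescence.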
# BAZ2B inh – BAZ2B (human) inhibition; Q9UIF8; AlphaScreen BAZ2B-H3K14Ac peptide displacement; Potency, µM (top dose mostly 114 µM), inactives show at the highest dose activity change, negative = inhibition, actives largely listed as inhibitors; 360,000 compounds, 4.4% hits; also: potency is read from the fitted curve at half-maximal effect; % is scaled to controls: 0 for no effect and ±100 for the full control effect; nearly all actives have a fitted effect of over 60% in size
#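 BAZ2B 50 nM plus b-H3(5-23)K14Ac 50 nM, PBS pH 7.4/0.01% Tween-20, 30 min RT; compound added (max 110 uM), 30 min RT; streptavidin donor/Ni-chelate acceptor beads 10 ug/mL final, 20 min dark; AlphaScreen read.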
# Active calls of the source: *; ? = inconclusive; · = no result shown; ! = not active in a repeat; [ ] = another dose, or the depositor's remark. Unless noted, calls follow the shape of the dose curve; as a rule, active = well fitted curve in the direction sought with a large enough effect; inconclusive = small, poorly fitted or top-dose-only effect, or another doubt; inactive = no such curve, though single readings can be large; an effect the other way counts as inactive or inconclusive.
SMILES,JMJD2A Tudor inh,G9a block,HP1b binding inh,PLK1 PBD block,PI5P4Ka inh,BAZ2B inh
CCN(CC)CCN(C(=O)c1ccc(S(=O)(=O)N(C)C2CCCCC2)cc1)c1nc2ccc(OC)cc2s1,?,?,30%,-3%,-1,-38%
COc1ccc(C(=O)N2c3ccccc3C=CC2C#N)cc1 (configuration not stated),-18%,-1%[59 µM],8%,-16%,?,-7%
Cc1ccc(-c2csc(C3=C(O)CN(NC(=O)c4ccc([N+](=O)[O-])cc4)C3=N)n2)cc1,-22%,?,22%,-19%,-7,-25%
O=C(NCc1ccc(F)cc1)C1CCN(S(=O)(=O)N2CCCC2)CC1,?,-34%,18%,12µM*,-25,-3%
O=C(NC1CCCN(Cc2ccc(Cl)cc2)C1)C1CCC1 (configuration not stated),-4%,29%,22%,-12%,-5,-16%
CCOc1ccc(OCC(=O)Nc2c(C(=O)Nc3ccc(C)cc3)oc3ccccc23)cc1,-2%,6%[59 µM],28%,·,·,-6%
CCC(C(=O)Nc1ccccc1OC)n1nc(C)c2sc3ccccc3c2c1=O (configuration not stated),-3%,?,41%,·,·,5%
N#Cc1nc(-c2ccc(COc3ccccc3)o2)oc1N1CCCCC1,?,4.5µM*,?,·,·,5µM*
CCCCCCCCCCCC(CC1OC(=O)C1CCCCCC)OC(=O)C(CC(C)C)NC=O (configuration not stated),·,-2%[2.33 µM],·,·,·,·
CCc1nn(CC(=O)NCCc2ccc(SC)cc2)c(=O)c2cc3sccc3n12,-21%,3%[59 µM],19%,·,·,1%
Cc1cccc(-n2c(-c3ccncc3)n[nH]c2=S)c1,28µM*,1.3µM*,4%,-10%,-7,3%
O=c1[nH][nH]c2cc([N+](=O)[O-])ccc12,-27%,·,-9%[57 µM],-12%,-14,·
O=C(Nc1ccc(F)c(Cl)c1)C1CCN(c2ncccn2)CC1,-14%,-4%[59 µM],7%,·,·,3%
Cn1cc(C(=O)NCCc2ccccc2)c(=O)c2cc(S(=O)(=O)N3CCOCC3)ccc21,-31%[11.4 µM],·,11%,30µM*,-22,·
COc1cccc(-n2c(=S)sc3c(=O)n(-c4ccccc4OC)c(=S)[nH]c32)c1,?,?,-6%,?,-8,?
COc1cc(NS(=O)(=O)c2ccc(NC(C)=O)cc2)nc(OC)n1,5%,3%[59 µM],34%,-1%,·,-5%
COc1ccc(NC(=S)Nc2ccc(S(N)(=O)=O)cc2)c(OC)c1,-10%,56µM*,-10%,-19%,1,-38%
C=CCNCCOCCOc1ccc(C)cc1[N+](=O)[O-],3.2µM*,22µM*,-20%,-2%,·,?
O=C(COC(=O)c1ccccc1C(=O)c1ccccc1)Nc1cccc([N+](=O)[O-])c1,?,3%[59 µM],4%,-13%,-12,-37%
CCN(CC)c1ccc(C(=O)NCc2ccc3c(c2)CCN3C(=O)c2ccccc2)cc1,-16%,-11%[59 µM],16%,·,·,-13%
COc1ccc(C(=O)NCc2ccc3c(c2)cc(C)n3C)cc1OC,-32%,?,-4%,-16%,1,?
CCOc1ccccc1-n1nnc(-c2nc(-c3ccccc3)no2)c1N,-7%,-1%[59 µM],34%,·,·,-8%
Cc1c(Br)cccc1NC(=O)C1(C)CCN1Cc1ccccc1OC(F)F (configuration not stated),·,·,·,4%,19,·
NC(=O)C1CCN(C(=O)c2cccc(S(=O)(=O)N3CCc4ccccc4C3)c2)CC1,0%,-12%,16%,8%,7,-18%
CCCCC1=CC2=C(c3ccco3)C(=O)C(C)(OC(=O)c3ccc(OC)cc3)C(=O)C2=CN1CCOC (configuration not stated),?,?,-38%,-17%,-5,40µM*
SMILES,JMJD2A Tudor inh,G9a block,HP1b binding inh,PLK1 PBD block,PI5P4Ka inh,BAZ2B inh
CCn1c(SCC(=O)OC)nc2sc3c(c2c1=O)CCC3,50µM*,·,?,-16%,·,50µM*
COc1cc(C2NC(C(=O)O)Cc3c2[nH]c2ccccc32)cc(OC)c1OC (configuration not stated),56µM*,?,-2%,-7%,·,79µM*
O=C(O)CSCCc1ccccn1,-30%[11.4 µM],?,17%,30µM*,1,-34%
CCn1c2ccccc2c2nnc(SCC(=O)NC3CCS(=O)(=O)C3)nc21 (configuration not stated),-14%,40µM*,24%,-6%,-4,-31%
COc1cc(CNCc2ccccn2)ccc1OCc1ccc(Cl)c(Cl)c1,?,50µM*,14%,-12%,2,?
CCOC(=O)c1ccc(NC(=O)CSc2cn(CC(=O)N3CCCC3)c3ccccc23)cc1,-26%,-12%[59 µM],27%,·,·,-27%
COc1ccc(N2CCN(C(=O)c3nc(SC)ncc3Cl)CC2)cc1,-18%,10µM*,27%,·,·,-30%
O=C(O)CCCn1cc(NC(=O)COc2ccccc2F)cn1,79µM*!,52%,28%,-6%,4,6%
COc1ccc(CCN(C)C(=O)C2CCN(Cc3cccc(OC)c3OC)CC2)cc1OC,3.2µM*,·,-16%,-3%,1,?
NC(=O)C1(Nc2ccc(C(=O)O)cc2)CCCC1,-17%,·,28%,-8%,-10,·
CC(C)CCNC(=O)C1CCN(C(=O)N2CCOc3ccc(Cl)cc32)CC1,-27%,-35%[59 µM],23%,·,·,-20%
COc1ccc(-c2cc3nc(NCC4CCCCC4)n(C)c(=O)c3s2)cc1OC,·,·,·,-2%,-11,·
N#C/C(=C\c1ccc(Cl)cc1)C(=O)NCC1CCCO1 (configuration not stated),-13%,-28%[59 µM],17%,·,·,-2%
COc1ccccc1NC(=O)N1CCN(Cc2ccc3c(c2)OCO3)CC1,4µM*,·,?,-1%,4,50µM*
COc1ccc(C)cc1NC(=O)CCn1nc(C)cc1C,?,-2%[59 µM],29%,·,·,50µM*
COc1cc(CN2CCN(Cc3ccc(C)cc3)C(CCO)C2)cc(OC)c1O (configuration not stated),-25%,45µM*,10%,-22%,-8,-15%
Cc1ccc(N/N=C2/CCCNC2=O)cc1,?,25µM*,?,-21%,2,2%
Cc1nccn1CC(=O)N/N=C/c1ccccc1O,56µM*,·,29%,-2%,-4,45µM*
COc1cccc(C(O)c2nc(-c3ccc(Cl)cc3)cs2)c1 (configuration not stated),·,·,·,1%,24,·
Cn1nnnc1SCCCNCc1cc(Cl)ccc1OCc1ccc(F)cc1,-26%,-31%[59 µM],37%,·,·,-10%
